Where a name gives a salt, the structure may show the parent alone.
Key:
Assay in all cases: phenotypically active (imaging signature differs from DMSO and reproducible) at any of 0.3-9 uM (binary (1 = active, 0 = inactive)); higher = active
Conditions in all cases: treatment time: 24 h
A549-ACTB-RAB5A = system: A549-ACTB-RAB5A
How it was run: (§1)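 Two criteria together defined phenotypic activity: deviation and reproducibility. Deviation meant ≥3 of 4 wells beyond the 95th percentile of Euclidean distances in solvent control wells, and reproducibility meant a median replicate Pearson correlation above the 95th percentile of non-replicates. Wells had been treated for 24 h at 0.3, 1, 3 or 9 µM in fifteen gene-edited A549, HepG2 and WPMY1 reporter lines before live imaging.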

A549-CANX-COX4 = system: A549-CANX-COX4
How it was run: as §1

A549-GM130-SQSTM1 = system: A549-GM130-SQSTM1
How it was run: as §1

A549-TP53BP1-CLTA = system: A549-TP53BP1-CLTA
How it was run: as §1

A549-TUBA1B-RELA = system: A549-TUBA1B-RELA
How it was run: as §1

HepG2-ACTB-RAB5A = system: HepG2-ACTB-RAB5A
How it was run: as §1

HepG2-CANX-COX4 = system: HepG2-CANX-COX4
How it was run: as §1

HepG2-GM130-SQSTM1 = system: HepG2-GM130-SQSTM1
How it was run: as §1

HepG2-TP53BP1-CLTA = system: HepG2-TP53BP1-CLTA
How it was run: as §1

HepG2-TUBA1B-RELA = system: HepG2-TUBA1B-RELA
How it was run: as §1

WPMY1-ACTB-RAB5A = system: WPMY1-ACTB-RAB5A
How it was run: as §1

WPMY1-CANX-COX4 = system: WPMY1-CANX-COX4
How it was run: as §1

WPMY1-GM130-SQSTM1 = system: WPMY1-GM130-SQSTM1
How it was run: as §1

WPMY1-TP53BP1-CLTA = system: WPMY1-TP53BP1-CLTA
How it was run: as §1

WPMY1-TUBA1B-RELA = system: WPMY1-TUBA1B-RELA
How it was run: as §1

Measured: phenotypically active

COc1ccc([C@H]2CNC(=O)C2)cc1OC1CCCC1 [(S)-(+)-Rolipram]
inactive: A549-ACTB-RAB5A 0 | A549-CANX-COX4 0 | A549-GM130-SQSTM1 0 | A549-TP53BP1-CLTA 0 | A549-TUBA1B-RELA 0 | HepG2-ACTB-RAB5A 0 | HepG2-CANX-COX4 0 | HepG2-GM130-SQSTM1 0 | HepG2-TP53BP1-CLTA 0 | HepG2-TUBA1B-RELA 0 | WPMY1-ACTB-RAB5A 0 | WPMY1-CANX-COX4 0 | WPMY1-GM130-SQSTM1 0 | WPMY1-TP53BP1-CLTA 0 | WPMY1-TUBA1B-RELA 0

CN([C@H]1c2cc(OCCCC(F)(F)F)ccc2OC(C)(C)[C@@H]1O)S(C)(=O)=O
inactive: A549-ACTB-RAB5A 0 | A549-CANX-COX4 0 | A549-GM130-SQSTM1 0 | A549-TP53BP1-CLTA 0 | A549-TUBA1B-RELA 0 | HepG2-ACTB-RAB5A 0 | HepG2-CANX-COX4 0 | HepG2-GM130-SQSTM1 0 | HepG2-TP53BP1-CLTA 0 | HepG2-TUBA1B-RELA 0 | WPMY1-ACTB-RAB5A 0 | WPMY1-CANX-COX4 0 | WPMY1-GM130-SQSTM1 0 | WPMY1-TP53BP1-CLTA 0 | WPMY1-TUBA1B-RELA 0

CC(C)N(CCC(=O)c1ccc2ccccc2c1)Cc1ccccc1
inactive: A549-ACTB-RAB5A 0 | A549-CANX-COX4 0 | A549-GM130-SQSTM1 0 | A549-TP53BP1-CLTA 0 | A549-TUBA1B-RELA 0 | HepG2-ACTB-RAB5A 0 | HepG2-CANX-COX4 0 | HepG2-GM130-SQSTM1 0 | HepG2-TP53BP1-CLTA 0 | HepG2-TUBA1B-RELA 0 | WPMY1-ACTB-RAB5A 0 | WPMY1-CANX-COX4 0 | WPMY1-GM130-SQSTM1 0 | WPMY1-TP53BP1-CLTA 0 | WPMY1-TUBA1B-RELA 0

CC(C)c1ccc2oc3nc(N)c(C(=O)O)cc3c(=O)c2c1 [Amlexanox]
inactive: A549-ACTB-RAB5A 0 | A549-CANX-COX4 0 | A549-GM130-SQSTM1 0 | A549-TP53BP1-CLTA 0 | A549-TUBA1B-RELA 0 | HepG2-ACTB-RAB5A 0 | HepG2-CANX-COX4 0 | HepG2-GM130-SQSTM1 0 | HepG2-TP53BP1-CLTA 0 | HepG2-TUBA1B-RELA 0 | WPMY1-ACTB-RAB5A 0 | WPMY1-CANX-COX4 0 | WPMY1-GM130-SQSTM1 0 | WPMY1-TP53BP1-CLTA 0 | WPMY1-TUBA1B-RELA 0

CCCC(CCC)C(=O)O [Valproic acid, sodium salt]
inactive: A549-ACTB-RAB5A 0 | A549-CANX-COX4 0 | A549-GM130-SQSTM1 0 | A549-TP53BP1-CLTA 0 | A549-TUBA1B-RELA 0 | HepG2-ACTB-RAB5A 0 | HepG2-CANX-COX4 0 | HepG2-GM130-SQSTM1 0 | HepG2-TP53BP1-CLTA 0 | HepG2-TUBA1B-RELA 0 | WPMY1-ACTB-RAB5A 0 | WPMY1-CANX-COX4 0 | WPMY1-GM130-SQSTM1 0 | WPMY1-TP53BP1-CLTA 0 | WPMY1-TUBA1B-RELA 0

COc1cc(O)c2c(c1C1CCCN1)OC(c1ccc(O)cc1)CC2 (stereo not given) [Vochysine (4 dia/énantio)]
inactive: A549-ACTB-RAB5A 0 | A549-CANX-COX4 0 | A549-GM130-SQSTM1 0 | A549-TP53BP1-CLTA 0 | A549-TUBA1B-RELA 0 | HepG2-ACTB-RAB5A 0 | HepG2-CANX-COX4 0 | HepG2-GM130-SQSTM1 0 | HepG2-TP53BP1-CLTA 0 | HepG2-TUBA1B-RELA 0 | WPMY1-ACTB-RAB5A 0 | WPMY1-CANX-COX4 0 | WPMY1-GM130-SQSTM1 0 | WPMY1-TP53BP1-CLTA 0 | WPMY1-TUBA1B-RELA 0

C[N+]1(C)[C@@H]2C[C@@H](OC(=O)C(O)(c3cccs3)c3cccs3)C[C@H]1[C@@H]1O[C@@H]12 [Tiotropium bromide]
inactive: A549-ACTB-RAB5A 0 | A549-CANX-COX4 0 | A549-GM130-SQSTM1 0 | A549-TP53BP1-CLTA 0 | A549-TUBA1B-RELA 0 | HepG2-ACTB-RAB5A 0 | HepG2-CANX-COX4 0 | HepG2-GM130-SQSTM1 0 | HepG2-TP53BP1-CLTA 0 | HepG2-TUBA1B-RELA 0 | WPMY1-ACTB-RAB5A 0 | WPMY1-CANX-COX4 0 | WPMY1-GM130-SQSTM1 0 | WPMY1-TP53BP1-CLTA 0 | WPMY1-TUBA1B-RELA 0

O=C(O)[C@H](Cc1c[nH]c2ccccc12)N1C(=O)c2ccccc2C1=O
inactive: A549-ACTB-RAB5A 0 | A549-CANX-COX4 0 | A549-GM130-SQSTM1 0 | A549-TP53BP1-CLTA 0 | A549-TUBA1B-RELA 0 | HepG2-ACTB-RAB5A 0 | HepG2-CANX-COX4 0 | HepG2-GM130-SQSTM1 0 | HepG2-TP53BP1-CLTA 0 | HepG2-TUBA1B-RELA 0 | WPMY1-ACTB-RAB5A 0 | WPMY1-CANX-COX4 0 | WPMY1-GM130-SQSTM1 0 | WPMY1-TP53BP1-CLTA 0 | WPMY1-TUBA1B-RELA 0

O=C1CC(c2ccc(O)cc2)Oc2cc(O)cc(O)c21 (stereo not given) [Naringenine]
inactive: A549-ACTB-RAB5A 0 | A549-CANX-COX4 0 | A549-GM130-SQSTM1 0 | A549-TP53BP1-CLTA 0 | A549-TUBA1B-RELA 0 | HepG2-ACTB-RAB5A 0 | HepG2-CANX-COX4 0 | HepG2-GM130-SQSTM1 0 | HepG2-TP53BP1-CLTA 0 | HepG2-TUBA1B-RELA 0 | WPMY1-ACTB-RAB5A 0 | WPMY1-CANX-COX4 0 | WPMY1-GM130-SQSTM1 0 | WPMY1-TP53BP1-CLTA 0 | WPMY1-TUBA1B-RELA 0

COC(=O)c1ccc(N2CCN(C)CC2)c(NC(=O)c2cccc(OC)c2)c1
inactive: A549-ACTB-RAB5A 0 | A549-CANX-COX4 0 | A549-GM130-SQSTM1 0 | A549-TP53BP1-CLTA 0 | A549-TUBA1B-RELA 0 | HepG2-ACTB-RAB5A 0 | HepG2-CANX-COX4 0 | HepG2-GM130-SQSTM1 0 | HepG2-TP53BP1-CLTA 0 | HepG2-TUBA1B-RELA 0 | WPMY1-ACTB-RAB5A 0 | WPMY1-CANX-COX4 0 | WPMY1-GM130-SQSTM1 0 | WPMY1-TP53BP1-CLTA 0 | WPMY1-TUBA1B-RELA 0

CSc1ccc(C(=O)c2[nH]c(=O)[nH]c2C)cc1 [Enoximone]
inactive: A549-ACTB-RAB5A 0 | A549-CANX-COX4 0 | A549-GM130-SQSTM1 0 | A549-TP53BP1-CLTA 0 | A549-TUBA1B-RELA 0 | HepG2-ACTB-RAB5A 0 | HepG2-CANX-COX4 0 | HepG2-GM130-SQSTM1 0 | HepG2-TP53BP1-CLTA 0 | HepG2-TUBA1B-RELA 0 | WPMY1-ACTB-RAB5A 0 | WPMY1-CANX-COX4 0 | WPMY1-GM130-SQSTM1 0 | WPMY1-TP53BP1-CLTA 0 | WPMY1-TUBA1B-RELA 0
